Data: the supplement of paper PMC6555819

test system: VDR:RXRa (NR concentration 270 nM, RXRa partner concentration 90 nM); assay: PBM binding z-score (relative to random genomic background probes); higher = stronger binding; sequences stand for … in GC…GCGATTGACAGCGTAGAATGAAGG
Protocol: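 Protein-binding microarray (Agilent 4x180K custom design, double-stranded 60-nt probes: 5' GC cap, 34-nt variable region, 24-nt constant primer region; full probe sequence given). Purified or IVT nuclear receptor:RXRα heterodimers (3:1 NR:RXRα, mostly 270:90 nM) or homodimers were incubated for 1 h in PBS with 2% milk and no ligand, then detected with Alexa488 antibodies. Fluorescence from o1-orientation probes (~5 replicates averaged) was converted to z-scores against 500 random hg19 background probes. Variable regions are seed direct-repeat (DR0–DR5) sites, all their single-nucleotide variants and half-site ablations.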

In order of rising PBM binding z-score:
1. TCTAGCAGGCCAGAGGGTCTCTCAAGAGGTACGG  -0.687
2. GCTGCTTGGTCAACTGATGGTCAGCTAAAGCTCG  -0.687
3. CCTAGCAGGCCAGCGTCACTCAAGCATTTCGCTT  -0.645
4. ACTAGCAGGCCAAGCGTCACTCAAGATTAGTCCG  -0.477
5. CCGAGTAGGTGATGGGGCATTCAGGCAACGGTGA  -0.461
6. GCTGCTCGGTCAGGTTGGTCAGCTAACGGGTACG  -0.457
7. TTACCAAGGTGAGCTGAAGTCGTTGATCCAACTC  -0.383
8. ACTAGCAGGCCAAGGGTAACTCAAGATTAGTCCG  -0.166
9. TCTTGTAGATCTGCAGGTTAAGAAAGCTGGCCAA  0.239
10. AGAATCAGGTTAAGATCAGGGAAACAGAATACAT  0.3
11. TCTATTAGTTGATTAGAGCAACCGAAACAGCGGA  0.404
12. ACTATTAGTTGACTTAGGGCAACCTATACGACGC  0.406
13. CCTTACGCGTCAAGGTTATAGCACGGGTGGTACG  0.442
14. ACTATTAGTTGACTTATGGCAACCGATACGACGC  0.458
15. AGAACGAGGGGACGCTGAGTTGATAGCAGAGTAG  0.464
16. TCATATAGGTAAAGGTGCAAGTCGAACGATATGA  0.567
17. CCTAGTAGTTGACCATAAGGGCAACCGAAGCTCG  0.633
18. TCAGACAGGTGAGGGTAACTCAGGTACGCAGTCG  0.677
19. TCTTGTAGATCAAAGGTGAAGAAAGCCGAAGCCT  0.74
20. TAGCTTAGGTCAGATCGGGCCAGTATACGCTATA  0.872
21. CCTACTGGGGCAGAAAGGTTACCATACCATCCGG  0.923
22. GGAACGAGGGCAAAGTTAATAGCATCTGTCGACG  1.17
23. TCATATAGGTAATACAGTTGAAAGTCGGCATCTA  1.63
24. ATCTCTAGGTAAAAGTTCAGTGACTCCCGAGGAT  1.71
25. CCTACTGGGCCATTCACAGGTCATTGATCATATG  1.72
26. TCTTGTAGATTAATAGAGGTTAAGAAAGTGCGCT  2.11
27. TAGCCTAGGTCATGGGCCACTATACCACGCGAAC  2.22
28. CCTCCTGGGCCAAGGTCATTGATCAGTCAAAGCA  2.91
29. TAGCTTAGGTCATTCAGGGGCCAGTATAGAAAGC  3.19
30. GATACAGGGTCAGCTAGAGGCCAGACTATGGAAA  3.23
31. CTTACTGGGCCAAGGTCATTGATCAGTCAAAGCA  3.44
32. ATCGAAAGGTCGTAGGTGAGTATACCCACCCGAA  3.47
33. CCTTTCGGGTCACTGACAGGTTATAGCATTTGGA  3.86
34. CATACAGGGTCAGCTAGGCCAGATTAGGGACGGC  3.94
35. CCTAGTTGGACAAGGTCACACACGCTATAGGTAC  4.08
36. CCTACTGGGCGAAAAAGGTCATTGATGCCGATAA  4.21
37. CCTTCTGGGCCAAAGGTCATTGATTCCAATGCTC  4.59
38. ATATGTAGTTTAGCTGGGGTCATTCAGACTAGGC  5.22
39. ACTTACGGTTCAACGAGGTTATAGCACGCGTATA  7.06
40. ACTTACAGGTCAACGAGGTTATAGCACGCGTATA  7.66
